Source: PubChem BioAssay (Tox21)
Results filed as inconclusive are left out. The source made the active and inactive calls. Unless noted, calls follow the shape of the dose curve; as a rule, active = well fitted curve in the direction sought with a large enough effect in the repeat runs; inconclusive = weak or mixed curves; inactive = no such curve, though single readings can be large; an effect the other way counts as inactive or inconclusive.

Assays:
[1] = qHTS assay to identify small molecule agonists of the vitamin D receptor (VDR) signaling pathway - cell viability counter screen (AID 743224); also: nearly all actives have a fitted effect of over 50% in size; also: potency is read from the fitted curve at half-maximal effect
Outline: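 VDR-bla cells were preincubated 4 h at 37C/5% CO2, then exposed to compounds for 16 h. After the 2 h room-temperature bla FRET read, CellTiter-Glo was added to the same wells and luminescence read after 30 min.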

[2] = qHTS assay to identify small molecule antagonists of the vitamin D receptor (VDR) signaling pathway - cell viability counter screen (AID 743225); also: nearly all actives have a fitted effect of over 50% in size; also: potency is read from the fitted curve at half-maximal effect
Outline: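 Same-well multiplex: following 16 h treatment of HEK 293T cells carrying a UAS-driven beta-lactamase reporter with compound and agonist (3 nM final), and a 2 h FRET substrate step, CellTiter-Glo was added and luminescence read after 30 min.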

[3] = qHTS assay to identify small molecule agonists of the NFkB signaling pathway - cell viability counter screen (AID 1159515; calls by dose curve; also: nearly all actives have a fitted effect of over 55% in size; also: potency is read from the fitted curve at half-maximal effect)
Outline: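 NFkB-bla ME-180 cells, 2,000/well, were plated overnight at 37 C, 5% CO2, then exposed to compounds in DMSO for 5 hr. After the bla FRET read, CellTiter-Glo was added to the same wells; luminescence was read after 30 min at room temperature.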

[4] = qHTS assay to identify small molecule agonists of the endoplasmic reticulum stress response signaling pathway - cell viability counter screen (AID 1159517; calls by dose curve; also: nearly all actives have a fitted effect of over 50% in size; also: potency is read from the fitted curve at half-maximal effect)
Outline: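 Cells, HeLa ESRE-bla; density, 1,500/well; dosing, 5 hr at 37 C, 5% CO2; readout, CellTiter-Glo luminescence after 30 min RT.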

[5] = qHTS assay to identify small molecule antagonists of the retinoid-related orphan receptor gamma (ROR-gamma) signaling pathway - cell viability counter screen (AID 1159520); also: nearly all actives have a fitted effect of over 50% in size; also: potency is read from the fitted curve at half-maximal effect
Outline: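 Cytotoxicity was read from cellular ATP (CellTiter-Glo luminescence) after 16 hr at 37 C with 1 uM doxycycline induction. The inducer was added 2 hr after compound transfer to Tet-on ROR gamma CHO cells.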

[6] = qHTS assay to identify small molecule agonists of the AP-1 signaling pathway - cell viability counter screen (AID 1159525; calls by dose curve; also: nearly all actives have a fitted effect of over 55% in size; also: potency is read from the fitted curve at half-maximal effect)
Outline: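 Luminescent ATP readout (Cell Titer Glo, 30 min RT), normalised to DMSO and tetra n-octyl ammonium bromide controls. Cells were ME-180 AP-1-bla in 0.5% dialyzed FBS Opti-MEM, with a 5 h, 37 °C compound exposure.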

[7] = qHTS assay to identify small molecule agonists of the AP-1 signaling pathway (AID 1159526; calls by dose curve)
[8] = molecular target: Retinoic acid receptor RXR-alpha (Homo sapiens) (UniProt P19793); assay: qHTS assay to identify small molecule agonists of the RXR signaling pathway (AID 1159527; calls by dose curve; also: nearly all actives have a fitted effect of over 35% in size)
Sequence of Retinoic acid receptor RXR-alpha (Homo sapiens) (P19793 whole entry, looked up): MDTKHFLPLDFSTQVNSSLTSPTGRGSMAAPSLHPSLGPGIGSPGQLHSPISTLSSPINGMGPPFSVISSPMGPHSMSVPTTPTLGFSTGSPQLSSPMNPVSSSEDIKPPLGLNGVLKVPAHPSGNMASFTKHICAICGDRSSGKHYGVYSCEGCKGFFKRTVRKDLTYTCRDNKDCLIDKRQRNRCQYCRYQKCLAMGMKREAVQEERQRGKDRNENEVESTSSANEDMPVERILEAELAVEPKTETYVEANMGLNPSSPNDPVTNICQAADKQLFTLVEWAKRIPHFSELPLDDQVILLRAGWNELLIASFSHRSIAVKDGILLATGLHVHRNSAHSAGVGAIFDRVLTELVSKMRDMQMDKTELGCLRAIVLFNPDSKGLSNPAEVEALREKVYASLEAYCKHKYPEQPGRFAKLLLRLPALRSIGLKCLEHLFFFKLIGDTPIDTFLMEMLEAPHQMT
Outline: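 Compounds in DMSO were added to RXR-alpha-UAS-bla HEK 293T cells kept in 2% charcoal-stripped serum, and incubated 16 hr at 37 C with 5% CO2. Reporter signal came from a 2 hr B/G FRET substrate step.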

[9] = qHTS assay to identify small molecule antagonists of the retinoid acid receptor (RAR) signaling pathway - cell viability counter screen (AID 1159551); also: nearly all actives have a fitted effect of over 35% in size; also: potency is read from the fitted curve at half-maximal effect
Outline: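 C3RL4 cells were seeded overnight at 37 C, then treated with compounds plus 1 uM (final) retinol for 6 h at 37 C. Viability was read as ATP by CellTiter-Glo luminescence after 30 min at room temperature.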

[10] = qHTS assay to identify small molecule antagonists of the retinoic acid receptor (RAR) signaling pathway (AID 1159552; also: nearly all actives have a fitted effect of over 50% in size; also: potency is read from the fitted curve at half-maximal effect)
Outline: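 Antagonism of retinol-induced RARE reporter activity was measured in C3RL4 cells. Exposure to compounds and 1 uM final retinol lasted 6 hr at 37 C, with luminescence as endpoint.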

[11] = molecular target: Nuclear receptor ROR-gamma (Homo sapiens) (UniProt P51449); assay: qHTS assay to identify small molecule antagonists of the retinoid-related orphan receptor gamma (ROR-gamma) signaling pathway (AID 1159521; also: nearly all actives have a fitted effect of over 50% in size; also: potency is read from the fitted curve at half-maximal effect)
Outline: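 Inducible-expression reporter assay: doxycycline (1 uM final) switched on RORγ in CHO cells bearing a ROR response element-luciferase construct, with test compounds present from 2 h beforehand. Decreased luminescence after 16 h defined antagonist activity.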

[12] = qHTS assay to identify small molecule agonists of the retinoic acid receptor (RAR) signaling pathway (AID 1159553); also: potency is read from the fitted curve at half-maximal effect
Outline: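 C3RL4 cells carrying a RARE luciferase reporter were plated overnight at 37 C, then exposed to compounds in DMSO for 6 hr at 37 C and 5% CO2. Luminescence was read 30 min after luciferase reagent addition at room temperature.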

[13] = qHTS assay to identify small molecule agonists of the RXR signaling pathway - cell viability counter screen (AID 1159529); also: nearly all actives have a fitted effect of over 50% in size; also: potency is read from the fitted curve at half-maximal effect
Outline: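 Counter screen: CellTiter-Glo luminescence. Cells: RXR-alpha-UAS-bla HEK 293T. Medium: 2% charcoal-stripped FBS. Treatment: 16 h, 37 C. Reagent incubation: 30 min, RT.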

[14] = qHTS assay to identify small molecule antagonists of the estrogen related receptor (ERR) signaling pathway - cell viability counter screen (AID 1224818);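 also: series mostly up to about 46 µM; viability measured after 17.5 h of compound exposure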
Outline: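 ERR reporter cells plated 6 h at 37 C/5% CO2, then compounds in DMSO pin-transferred and incubated 17.5 h at 37 C. Viability read as CellTiter-Fluor fluorescence after 30 min at 37 C.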

[15] = qHTS assay to identify small molecule antagonists of the estrogen related receptor (ERR) signaling pathway (AID 1224819)
Outline: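 ERR reporter cells were plated at 2,000 cells/well and left 6 h at 37 C/5% CO2 before pin-tool transfer of compounds in DMSO. After 18 h at 37 C, One-Glo was added and luminescence was read 30 min later at room temperature.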

[16] = qHTS assay to identify small molecule agonists of the estrogen related receptor (ERR) signaling pathway (AID 1224820)
Outline: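 ERR reporter cells (NTP line) plated 2,000/well, incubated 6 h at 37 C/5% CO2, then pinned with compounds in DMSO and held 18 h at 37 C. One-Glo added; luminescence read after 30 min at room temperature.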

[17] = tested on: estrogen-related receptor alpha (ERRalpha) with PGC-1alpha coactivator, human; assay: qHTS assay to identify small molecule antagonists of the estrogen related receptor signaling pathway with the pleiotropic PPARgamma coactivator (PGC) (AID 1224821; calls by dose curve)
Outline: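 Cells engineered for PGC/ERR signalling (line from NTP) were plated 6 h at 37 C/5% CO2, then exposed to DMSO-dissolved compound for 18 h at 37 C. Luciferase activity was read by One-Glo luminescence after 30 min at room temperature.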

[18] = qHTS assay to identify small molecule antagonists of the estrogen related receptor signaling pathway with the pleiotropic PPARgamma coactivator (PGC) cell viability counter screen (AID 1224822; also: series mostly up to about 46 µM)
Outline: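 PGC/ERR cells were seeded at 2,000 cells/well, rested 6 h at 37 C/5% CO2, then given compounds in DMSO by pin tool and incubated 17.5 h at 37 C. Viability came from CellTiter-Fluor fluorescence after 30 min.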

[19] = qHTS assay to identify small molecule agonists of the estrogen related receptor signaling pathway with the pleiotropic PPARgamma coactivator (PGC) (AID 1224823)
Outline: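 PGC/ERR reporter cells were seeded, rested 6 h at 37 C/5% CO2, then exposed to compounds in DMSO by pin transfer for 18 h at 37 C. Luciferase activity was read as luminescence after One-Glo reagent and 30 min at room temperature.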

Measured: Potency

COc1ccc(-c2ccc3cc(C(=O)O)ccc3c2)cc1C12CC3CC(CC(C3)C1)C2
active: [1] 23.7 µM | [3] 21.3 µM | [4] 10.7 µM | [5] 29.8 µM
inactive: [2] | [6] | [7] | [8] | [9] | [10]

CCOc1ccc2nc3cc(N)ccc3c(N)c2c1
inactive: [1] | [2] | [3] | [4] | [5] | [11] | [6] | [9] | [12]

Oc1cccc2cc3cccc(O)c3c(O)c12
inactive: [1] | [2] | [3] | [4] | [5] | [11] | [13]

O=C(c1ccc(F)cc1)C1CCN(CCn2c(=O)[nH]c3ccccc3c2=O)CC1
not listed: [1] | [2] | [8] | [11]
inactive: all other assays above

CCC1OCC(COc2ccc(Oc3ccccc3)cc2)O1 (stereo not given)
active: [1] 49 µM | [12] 3.44 µM
inactive: [3] | [4] | [5] | [11] | [6] | [9]

CNCc1cc(F)ccc1Oc1ccc(Cl)c(Cl)c1
active: [11] 34.4 µM
inactive: [3] | [4] | [5] | [6] | [9]

CCCCCCCCCCCC[N+](C)(C)CCCCCCCCCCCC
active: [1] 19.5 µM | [2] 24.5 µM | [3] 21.9 µM | [4] 43.6 µM | [5] 27.3 µM | [11] 19.3 µM | [6] 30.9 µM | [13] 15.5 µM | [9] 43.3 µM

Nc1ccc2c3c(cccc13)-c1ccccc1-2
inactive: [3] | [4] | [5] | [11] | [6] | [9]

[Cl][Bi]([Cl])([c]1ccccc1)([c]1ccccc1)[c]1ccccc1
active: [1] 3.87 µM | [2] 2.44 µM | [3] 54.6 µM | [4] 38.7 µM | [5] 12.1 µM | [11] 2.16 µM | [13] 2.74 µM | [9] 54.2 µM | [10] 3.83 µM

CCCC/C=C/CCCCO
inactive: [1] | [3] | [4] | [5] | [11] | [6] | [13] | [9]

OCCN1CCN(CC/C=C2/c3ccccc3Sc3ccc(C(F)(F)F)cc32)CC1
active: [2] 23.9 µM | [3] 26.8 µM | [4] 23.9 µM | [5] 29.8 µM | [11] 26.6 µM | [6] 23.9 µM | [13] 19 µM
inactive: [16] | [17] | [18] | [19]

CC(C)c1ccc2c(c1)CC[C@H]1[C@](C)(CN)CCC[C@]21C
active: [1] 17.4 µM | [3] 19.5 µM | [4] 9.77 µM | [5] 30.6 µM | [11] 30.6 µM | [6] 54.9 µM | [13] 21.9 µM

CCCCCCCC[N+](CCCCCCCC)(CCCCCCCC)CCCCCCCC
active: [1] 8.69 µM | [2] 7.75 µM | [3] 24.5 µM | [4] 43.6 µM | [5] 8.62 µM | [11] 6.1 µM | [6] 15.5 µM | [13] 13.8 µM | [9] 27.3 µM

O=c1[nH]sc2ccccc12
active: [1] 12.3 µM | [3] 49 µM | [4] 54.9 µM | [5] 21.7 µM | [11] 17.2 µM | [6] 34.7 µM | [13] 19.5 µM

COCCCC/C(=N\OCCN)c1ccc(C(F)(F)F)cc1
active: [10] 23.7 µM
not listed: [7] | [8] | [13]
inactive: all other assays above

CCCCCCCC/C=C/CCCCCCCC1=NCCN1CCO
active: [1] 34.7 µM | [2] 34.7 µM | [3] 49 µM | [4] 43.6 µM | [5] 68.6 µM | [11] 61.1 µM | [13] 49 µM | [9] 68.6 µM

NC(=O)NS(=O)(=O)c1ccc(N)cc1
inactive: [3] | [4] | [5] | [6] | [7] | [8] | [13] | [9] | [10] | [12]

O=c1[nH]cnc2nc[nH]c12
inactive: [3] | [4] | [5] | [11] | [7] | [8] | [13] | [9] | [10]

O=[N+]([O-])c1ccccc1Nc1ccccc1
not listed: [11] | [12] | [14] | [15] | [16] | [17] | [18] | [19]
inactive: all other assays above
